In all, about 290,000 compounds went through this assay and fewer than 10 were called active. A selection follows. Unmarked numbers belong to inactive results. Calls follow the shape of the full dose curve.
The compounds below were run against Pyruvate kinase (Leishmania mexicana) (UniProt Q27686) (assay: qHTS Assay for Activators of Leishmania Mexicana Pyruvate Kinase (LmPK)). Settings: purified LmPK, Kinase-Glo ATP luminescence, 1 h; series mostly up to 57.5 µM; activity change, negative = inhibition: at the top concentration.
Pyruvate kinase (Leishmania mexicana), sequence (Q27686 whole entry, looked up): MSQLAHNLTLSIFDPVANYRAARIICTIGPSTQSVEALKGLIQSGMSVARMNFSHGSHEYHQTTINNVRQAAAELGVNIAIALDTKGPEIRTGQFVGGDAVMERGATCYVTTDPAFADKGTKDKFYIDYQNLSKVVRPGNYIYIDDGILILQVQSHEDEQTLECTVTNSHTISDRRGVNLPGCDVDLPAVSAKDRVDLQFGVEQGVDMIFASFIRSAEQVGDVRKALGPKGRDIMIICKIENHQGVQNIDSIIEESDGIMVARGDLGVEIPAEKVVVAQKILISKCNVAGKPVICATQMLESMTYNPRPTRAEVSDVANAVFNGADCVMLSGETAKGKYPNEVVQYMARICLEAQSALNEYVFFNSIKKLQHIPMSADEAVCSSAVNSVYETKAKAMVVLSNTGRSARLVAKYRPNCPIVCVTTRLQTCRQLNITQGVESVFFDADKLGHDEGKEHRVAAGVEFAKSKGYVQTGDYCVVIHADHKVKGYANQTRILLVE
Text: NIH Chemical Genomics Center [NCGC] Malcolm Walkinshaw, Hugh Morgan, Linda Gilmore University of Edinburgh, UK MLPCN Grant: 1 R03 MH085697-01 NCGC Assay Overview: Pyruvate kinase (L. Mexicana) (LmPK) enzyme was supplied as a highly purified (>95% pure) sulphate-free preparation from University of Edinburgh, UK and assayed for its ability to generate ATP from ADP using phosphoenolpyruvate (PEP) as a substrate. ATP generation was detected in a coupled reaction by luciferase-mediated luminescence, an ATP-dependent process. Pyruvate kinase substrates, PEP and ADP, were present in the assay at Km and approximately 10-fold below Km respectively. The enzyme was assayed at an intermediate level of activity to screen for both inhibitors and activators.
NCGC Assay Protocol Summary: Three uL of enzyme mix (kept on ice) in assay buffer (50 mM Imidazole pH7.2, 50 mM KCl, 7 mM MgCl2, 0.01% Tween 20, 0.05% BSA) containing PEP (0.5 mM final concentration) and LmPK (0.1 nM final concentration) was dispensed into white solid bottom 1,536 well microtiter plates. 23 nL of compound were delivered by a pin tool and 1 uL of ADP mix in assay buffer (r.t; 0.1 mM final ADP concentration) was added. Plates were incubated at room temperature for 1 hour. Two uL of detection mix (Kinase-Glo, Promega; at 4 degree Celsius protected from light) was added and luminescence read by a ViewLux (Perkin Elmer) at 1 second exposure/plate. Data were normalized to the uninhibited and AC100 inhibition (no enzyme). To monitor activation, the first column contained a five-fold concentration of LmPK (0.5 nM).

Question: Which “activity change, negative = inhibition” value does the source give for `COc1ccc(C(=O)NC(=S)N2CCCCC2c2cccnc2)cc1OC` (stereo not given) here?
Answer: -68.1%

Question: Which “activity change, negative = inhibition” value does the source give for `CN(C)N=Nc1ccc2nc[nH]c2c1` here?
Answer: -49.1%

Question: `CC(=O)Nc1ccc(/C=C/C(=O)c2ccccc2)cc1` was tested. Which “activity change, negative = inhibition” value did it give?
Answer: -55.2%

Question: With `COc1ccccc1OCc1nc2ccccc2s1` as the compound, how does the “activity change, negative = inhibition” value read?
Answer: -84.8%

Question: With `Oc1ccccc1/C=N/n1c(-c2cccs2)n[nH]c1=S` as the compound, how does the “activity change, negative = inhibition” value read?
Answer: -30.4%

Question: How did the “activity change, negative = inhibition” value turn out when `O=C(Oc1ccc(-c2nc(-c3ccccn3)no2)cc1)c1ccccc1` was run?
Answer: -37.7%

Question: For `O=c1[nH]c2ccccc2n2c(-c3ccccc3)nnc12`, which “activity change, negative = inhibition” value is on record?
Answer: -74.5%

Question: Which “activity change, negative = inhibition” value does the source give for `O=[N+]([O-])c1ccc2oc(-c3cccc(O)c3)nc2c1` here?
Answer: -33.8%

Question: `S=c1[nH]nc2c3c4c(sc3ncn12)CCCC4` was tested. Which “activity change, negative = inhibition” value did it give?
Answer: -57.3%

Question: Which “activity change, negative = inhibition” value does the source give for `CCOC(=O)c1sc(NC(=O)c2ccncc2)nc1C` here?
Answer: -37.2%

Question: `Cn1c(-c2ccco2)nc2cc3ccccc3cc21` was tested. Which “activity change, negative = inhibition” value did it give?
Answer: -80.5%

Question: With `O=c1[nH]c(CCl)nc2cc(-c3ccc(Cl)cc3)sc12` as the compound, how does the “activity change, negative = inhibition” value read?
Answer: -30.2%

Question: `O=C(Nc1ccc(C(=O)O)c(O)c1)c1ccccc1` was tested. Which “activity change, negative = inhibition” value did it give?
Answer: -55.6%

Question: For `CC(=O)N(C1=C(Cl)C(=O)c2ccccc2C1=O)c1ccc(C(=O)O)cc1`, which “activity change, negative = inhibition” value is on record?
Answer: -97.8%

Question: How did the “activity change, negative = inhibition” value turn out when `O=c1c2c(nc3n1CCCCC3)sc1c(O)cccc12` was run?
Answer: -38.8%

Question: For `Cc1cc(NC(=O)Nc2ccccc2[N+](=O)[O-])no1`, which “activity change, negative = inhibition” value is on record?
Answer: -30.1%

Question: Which “activity change, negative = inhibition” value does the source give for `COc1ccc(-c2cn3ccsc3n2)cc1` here?
Answer: -44.3%

Question: For `CCC(=O)Nc1ccc(C(=O)Nc2cccc(OC)c2)cc1`, which “activity change, negative = inhibition” value is on record?
Answer: -41%

Question: Which “activity change, negative = inhibition” value does the source give for `O=c1oc2ccccc2cc1-c1cn(-c2ccccc2)c(=S)[nH]1` here?
Answer: -52.2%

Question: `S=c1[nH]cc(-c2ccc(Cl)cc2)n1-c1ccccc1` was tested. Which “activity change, negative = inhibition” value did it give?
Answer: -27%

Question: How did the “activity change, negative = inhibition” value turn out when `Cc1ccnc(NC(=O)c2ccoc2C)c1` was run?
Answer: -80.2%

Question: With `CCCCSc1nnc2c(n1)OC=Nc1ccccc1-2` as the compound, how does the “activity change, negative = inhibition” value read?
Answer: -36.3%

Question: With `O=C(Nc1nnc(C2CC2)s1)c1ccccn1` as the compound, how does the “activity change, negative = inhibition” value read?
Answer: -63.9%

Question: How did the “activity change, negative = inhibition” value turn out when `COc1ccccc1N=Cc1c(O)c2ccccc2oc1=O` was run?
Answer: -40.9%

Question: `Cc1nonc1C(=O)N/N=C/c1ccc(O)cc1` was tested. Which “activity change, negative = inhibition” value did it give?
Answer: -87.7%

Question: `CC(C)Oc1ccc(CCc2n[nH]c(=S)n2Cc2ccccc2)cc1` was tested. Which “activity change, negative = inhibition” value did it give?
Answer: -41.2%

Question: `CCc1n[nH]c(=S)n1/N=C/c1c[nH]c2ccc(Br)cc12` was tested. Which “activity change, negative = inhibition” value did it give?
Answer: -58.2%

Question: For `COc1cc(OC)c(C(=O)Nc2ccc(N(C)C)cc2)cc1OC`, which “activity change, negative = inhibition” value is on record?
Answer: -38.5%

Question: How did the “activity change, negative = inhibition” value turn out when `CC(C)c1ccc(Nc2ncccc2C#N)cc1` was run?
Answer: -45.8%

Question: How did the “activity change, negative = inhibition” value turn out when `O=C(Nc1cccc2ccccc12)c1onc2c1CCCC2` was run?
Answer: -58.3%

Question: How did the “activity change, negative = inhibition” value turn out when `CN(C)c1nc(=Nc2cccc(Cl)c2)ss1` was run?
Answer: -52.9%

Question: For `Oc1ccc(N=Nc2nccs2)c(O)c1`, which “activity change, negative = inhibition” value is on record?
Answer: -62.3%

Question: `CCc1nnc(NS(=O)(=O)c2ccc(N=Cc3c(C)[nH]n(-c4ccc(C)cc4)c3=O)cc2)s1` was tested. Which “activity change, negative = inhibition” value did it give?
Answer: -44.9%

Question: Which “activity change, negative = inhibition” value does the source give for `Cc1ccc(NC(=O)c2sccc2C)cc1[N+](=O)[O-]` here?
Answer: -43.8%

Question: For `Cc1cc(C(=O)COC(=O)C2CC2)c(C)n1-c1ccc(F)cc1`, which “activity change, negative = inhibition” value is on record?
Answer: -45.2%

Question: Which “activity change, negative = inhibition” value does the source give for `CCCCCC(=O)NC(=S)NNC(=O)c1ccc([N+](=O)[O-])cc1` here?
Answer: -63.3%

Question: With `COC(=O)c1ccc(NCC(=O)c2ccccc2)cc1` as the compound, how does the “activity change, negative = inhibition” value read?
Answer: -53.5%

Question: For `N/C(=N\OC(=O)c1ccc([N+](=O)[O-])cc1)c1ccccn1`, which “activity change, negative = inhibition” value is on record?
Answer: -64.5%

Question: `CCOc1ccc(NC(=O)Nc2cc(C)ccc2OC)cc1` was tested. Which “activity change, negative = inhibition” value did it give?
Answer: -31.1%

Question: How did the “activity change, negative = inhibition” value turn out when `COc1ccccc1C(=O)Nc1ccc(NC(=O)c2ccco2)c(C)c1` was run?
Answer: -73.8%

Question: How did the “activity change, negative = inhibition” value turn out when `O=c1oc2cc(O)ccc2cc1-c1ccc(F)cc1` was run?
Answer: -57%

Question: How did the “activity change, negative = inhibition” value turn out when `CC(OC(=O)c1ccc2ccccc2n1)C(=O)c1ccccc1` (stereo not given) was run?
Answer: -32.6%

Question: How did the “activity change, negative = inhibition” value turn out when `Nc1[nH][nH]c(=O)c1N=Nc1ccc2c(c1)OCO2` was run?
Answer: -30.8%

Question: For `Cc1ccc(OCc2n[nH]c(=S)n2-c2ccccc2)cc1`, which “activity change, negative = inhibition” value is on record?
Answer: -49.9%

Question: With `O=C(/C=C/c1ccc(N2CCOCC2)cc1)c1ccccc1` as the compound, how does the “activity change, negative = inhibition” value read?
Answer: -38.4%

Question: How did the “activity change, negative = inhibition” value turn out when `O=C1Nc2ccc(Br)cc2/C1=N/N=C/C1=C(N2CCOCC2)C(=C\c2ccccc2)/CC1` was run?
Answer: -66.7%

Question: With `COc1ccc(C(=O)C[n+]2ccc(N)c(C)c2C)cc1` as the compound, how does the “activity change, negative = inhibition” value read?
Answer: -74.2%

Question: Which “activity change, negative = inhibition” value does the source give for `S=c1[nH]nc(COc2ccccc2)n1-c1ccccc1` here?
Answer: -45.1%

Question: For `COc1ccc(C(CC(=O)c2ccccc2)S(=O)(=O)c2ccccc2)cc1` (stereo not given), which “activity change, negative = inhibition” value is on record?
Answer: -33.8%

Question: `S=c1[nH]nc(CSCc2ccc(Cl)cc2Cl)n1-c1ccccc1` was tested. Which “activity change, negative = inhibition” value did it give?
Answer: -42.5%

Question: `C(=N\Nc1ccc2ccccc2n1)/c1ccc2c(c1)OCO2` was tested. Which “activity change, negative = inhibition” value did it give?
Answer: -46.9%

Question: For `Cc1ccc(-n2c(-c3ccc(Cl)cc3)n[nH]c2=S)cc1`, which “activity change, negative = inhibition” value is on record?
Answer: -95.3%

Question: With `O=c1c(-c2ccccc2)coc2cc(O)ccc12` as the compound, how does the “activity change, negative = inhibition” value read?
Answer: -57.5%

Question: With `CN(C)c1ccc(Nc2c3c4c(cccc4n(C)c2=O)C(=O)c2ccccc2-3)cc1` as the compound, how does the “activity change, negative = inhibition” value read?
Answer: -37.4%

Question: How did the “activity change, negative = inhibition” value turn out when `COc1ccc(-c2cn(-c3ccc(OC)cc3)c(=S)[nH]2)cc1` was run?
Answer: -19.8%

Question: `O=C(CSC(=S)N1CCOCC1)c1ccccc1` was tested. Which “activity change, negative = inhibition” value did it give?
Answer: -54.1%

Question: `CSc1ccc(/C=N/NC(=O)c2cccc(Cl)c2)cc1` was tested. Which “activity change, negative = inhibition” value did it give?
Answer: -33.4%

Question: How did the “activity change, negative = inhibition” value turn out when `COc1ccc(-c2nc(-c3ccccc3)no2)c(OC)c1` was run?
Answer: -71.5%

Question: How did the “activity change, negative = inhibition” value turn out when `Cc1cccc(NC(=O)/C=C/c2ccc3c(c2)OCO3)n1` was run?
Answer: -36.4%

Question: `O=C(Nc1ccc(Cl)cn1)c1ccc2c(c1)OCCO2` was tested. Which “activity change, negative = inhibition” value did it give?
Answer: -65.4%

Question: For `Cc1c(Cl)cccc1NC(=O)Nc1ccc(C(=O)N2CCCC2)cc1`, which “activity change, negative = inhibition” value is on record?
Answer: -31.5%

Question: Which “activity change, negative = inhibition” value does the source give for `Cc1cccc(/C(N)=N/OC(=O)c2ccccc2Cl)c1` here?
Answer: -95.3%

Question: With `CN=C1C=C/C(=N/N=c2\ccn(O)cc2C)C=C1C` as the compound, how does the “activity change, negative = inhibition” value read?
Answer: -51.9%

Question: Which “activity change, negative = inhibition” value does the source give for `COc1cccc(/C=C/c2ccc3ccccc3n2)c1OC(C)=O` here?
Answer: -74%

Question: With `Cc1n[nH]c(=O)nc1N/N=C/c1cccs1` as the compound, how does the “activity change, negative = inhibition” value read?
Answer: -58.4%

Question: For `COc1ccc(-n2c(-c3ccc(OC)c(OC)c3)n[nH]c2=S)cc1`, which “activity change, negative = inhibition” value is on record?
Answer: -68.7%

Question: With `c1csc(-c2nc(-c3ccncc3)no2)c1` as the compound, how does the “activity change, negative = inhibition” value read?
Answer: -41.6%

Question: How did the “activity change, negative = inhibition” value turn out when `Cc1ccn2cc(-c3nonc3C)cc2c1` was run?
Answer: -33.1%

Question: How did the “activity change, negative = inhibition” value turn out when `COc1cc(SC)ccc1C(=O)Nc1nc(C)cs1` was run?
Answer: -60.5%

Question: How did the “activity change, negative = inhibition” value turn out when `O=c1c2ccccc2cnn1Cc1n[nH]c(=S)n1-c1ccccc1F` was run?
Answer: -48.1%

Source: PubChem BioAssay AID1722 (National Center for Advancing Translational Sciences (NCATS), 2009)
